Source: PubChem BioAssay (NCI)
About 83,000 compounds went through this panel and 20% of them were active in at least one assay; those are over-represented in the sample as a whole.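 Cells were grown in 96-well plates and exposed to the test compound at a single concentration for 48 hours; results are reported as percent growth, with values below 10 considered active.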 Unmarked numbers belong to inactive results. Active and inactive are the calls of the source.

Key:
Assay in all cases: NCI-60 one-dose screen, 48 h (100 = growth as untreated, 0 = no growth, -100 = all killed)
[1] = system: HCT-15 colon; conditions: 10 µM unless noted
[2] = system: HT29 colon; conditions: 10 µM unless noted
[3] = system: SNB-75 CNS; conditions: 10 µM unless noted
[4] = system: SNB-19 CNS; conditions: 10 µM unless noted
[5] = system: U251 CNS; conditions: 10 µM unless noted
[6] = system: PC-3 prostate; conditions: 10 µM unless noted
[7] = system: SK-MEL-5 melanoma; conditions: 10 µM unless noted
[8] = system: UACC-62 melanoma; conditions: 10 µM unless noted
[9] = system: LOX IMVI melanoma; conditions: 10 µM
[10] = system: SK-MEL-28 melanoma; conditions: 10 µM unless noted

| Compound | growth [1] | growth [2] | growth [3] | growth [4] | growth [5] | growth [6] | growth [7] | growth [8] | growth [9] | growth [10] |
| --- | --- | --- | --- | --- | --- | --- | --- | --- | --- | --- |
| CN(C)c1nc(NCCNS(=O)(=O)c2ccc(C3=Nc4c(N)nc(N)nc4NC(c4ccc(Cl)cc4)C3)cc2)nc(Nc2ccc(F)cc2)n1 (stereo not given) | 32% | -41.4% (active) | 53.2% | 34.5% | 27.5% | 31.3% | -48.7% (active) | 25.6% | -56.4% (active) | 38.9% |
| O=C(CCN1C(=O)/C(=C/c2ccc(F)cc2)SC1=S)N1CCOCC1 | 55.3% | 78.7% | 98.3% | 87.6% | 89.1% | 106% | 83.2% | 47.6% | 40.2% | 72.9% |
| C#CCOc1cc(N(CC)CC)ccc1C(C(=O)NC(C)(C)C)N(C(=O)C1CCc2cc(F)ccc2O1)c1ccc(F)c(Cl)c1 (stereo not given) | 51.1% | 79% | 59% | 60.5% | 45.1% | 25.7% | 61.1% | 45.8% | 52.9% | 75.5% |
| O=c1oc2ccccc2cc1-c1csc(N=Nc2c(O)[nH]c3ccc(Cl)cc23)n1 | 98.8% | 107% | 98.1% | 89.7% | 101% | 108% | 98.7% | 92% | 100% | 109% |
| CN(C)c1nc(NCCNS(=O)(=O)c2ccc(C3=Nc4c(N)nc(N)nc4NC(c4ccccc4)C3)cc2)nc(Nc2ccc(F)cc2)n1 (stereo not given) | 37.4% | 18.3% | 62.5% | 56.6% | 36.4% | 26.5% | 33.7% | 55.9% | 3.29% (active) | 60.2% |
| O=C(CN1C(=O)/C(=C/c2ccccc2F)SC1=S)N1CCOCC1 | 29.4% | 87.1% | 106% | 91% | 91.8% | 95.1% | 93.9% | 76.2% | 38% | 86.4% |
| COc1ccc(/C=C/c2n(Cc3ccc4ccccc4c3)c3ccccc3[n+]2Cc2ccc3ccccc3c2)cc1 | -76.9% (active) | -97.1% (active) | -95.7% (active) | -94.6% (active) | -94.3% (active) | -25.1% (active) | -97.6% (active) | -90.5% (active) | -80.4% (active) | -89% (active) |
| COc1ccc2oc(=O)c(C3(C)NC(=O)c4c(/C=C/C(=O)OC(C)(C)C)cccc4N3)cc2c1 (stereo not given) | 32.6% | 39.1% | 56.3% | 50.8% | 48.4% | 15.6% | -59.8% (active) | 20.4% | 49.1% | 40.6% |
| CCCCn1c(O)c(N=Nc2nc(-c3cc4ccccc4oc3=O)cs2)c2cc(Br)ccc21 | 102% | 112% | 102% | 95.3% | 101% | 97.4% | 98.3% | 93.5% | 94.7% | 104% |
| Cc1ccc(-c2nc(C#N)c(S(=O)(=O)N3CCN(S(=O)(=O)c4ccccc4)CC3)o2)cc1 | -85.8% (active) | -56% (active) | 103% | 74.9% | 24.3% | 52.3% | 0.485% (active) | 18.5% | -92.2% (active) | 18.9% |
| Cn1cc(-c2cc3nc(-c4c[nH]c5ccc(Br)cc45)cc(N)n3n2)c2ccccc21 | -85.2% (active) | -83.1% (active) | -64.5% (active) | -68.1% (active) | -89.9% (active) | -77.3% (active) | -77.8% (active) | -70.3% (active) | -85.1% (active) | -96.6% (active) |
| C#CCOc1cc(N(CC)CC)ccc1C(C(=O)NC(C)(C)C)N(C(=O)C1CCc2cc(F)ccc2O1)c1ccc(F)cc1 (stereo not given) | 44.6% | 61% | 60.5% | 41.6% | 37.9% | 17.6% | 33.9% | 35.5% | 42.3% | 66.7% |
| COc1ccc2[nH]cc(-c3cc(N)n4nc(-c5cn(C)c6ccccc56)cc4n3)c2c1 | -83.4% (active) | -73.7% (active) | -52.4% (active) | -48.4% (active) | -85.3% (active) | -67.6% (active) | -96.3% (active) | -76.5% (active) | -67.9% (active) | -92.9% (active) |
| COc1ccc2c(c1)c(-c1cc(N)n3nc(-c4cn(C)c5ccccc45)cc3n1)cn2C | -80.1% (active) | -64.6% (active) | -66.3% (active) | 4.07% (active) | -80% (active) | -20.5% (active) | -58.3% (active) | -58.4% (active) | -87.1% (active) | -92.2% (active) |
| O=c1oc2ccccc2cc1-c1csc(N2N=C(c3ccccc3)CC2c2ccc(N3CCOCC3)cc2)n1 (stereo not given) | 96.6% | 117% | 101% | 116% | 109% | 102% | 105% | 92.2% | 86.7% | 109% |
| CCN(CC)c1ccc(/C=N/Nc2nc(-c3ccc(C)cc3)cs2)c(O)c1 | 67.2% | 83.5% | 92.1% | 89.6% | 90% | 70.5% | 79.7% | 80.6% | 88.2% | 95% |
| O=C(O)Cn1c(O)c(/C=C2/C=c3cc4c(cc3=NC2=O)OCCO4)sc1=S | 98.5% | 119% | 101% | 97.9% | 109% | 106% | 107% | 94.8% | 93.6% | 116% |
| N/C(=N\c1nc2ccccc2s1)NC(=O)Nc1ccccc1Br | -4.76% (active) | -61.1% (active) | -33.3% (active) | 2.22% (active) | -53.3% (active) | 34.6% | -55.3% (active) | -7.53% (active) | -75.7% (active) | 28.5% |
| COc1ccc(/C=C/c2nc3ccccc3nc2Nc2cccc(C)c2)cc1 | 104% | 101% | 99% | 98.5% | 96.1% | 96.5% | 95.7% | 83.4% | 108% | 108% |
| O=C(NN1C(=O)/C(=C/C=C/c2ccc([N+](=O)[O-])o2)SC1=S)c1cccc(O)c1 | -65.1% (active) | -67.2% (active) | -71.3% (active) | -96.5% (active) | -96.2% (active) | -40.2% (active) | -100% (active) | -97.4% (active) | -93.5% (active) | -100% (active) |
| Nc1nnc(-c2c[nH]c3ccc(Br)cc23)c(-c2c[nH]c3ncc(Br)cc23)n1 | 26.9% | 43.6% | 50.2% | 47% | 41.8% | 29.1% | 44.2% | 25.3% | 31.8% | 37.5% |
| COc1ccc(NC(=O)Nc2ccc(OCc3ccc(F)cc3)cc2)cc1 | 91.1% | 92.3% | 63.6% | 46.9% | 34.8% | 79.7% | 76.6% | 82.6% | 26.6% | 75.5% |
| Cc1cccc(-c2nc(Nc3cccc(S(N)(=O)=O)c3)c3ccccc3n2)c1 | 9.69% (active) | 38.4% | 80.3% | 51.4% | 36.3% | 39.8% | 56.5% | 49.9% | 7.14% (active) | 57.7% |
| CN(C)c1nc(NCCNS(=O)(=O)c2ccc(C(=O)/C=C/c3ccc(Cl)cc3)cc2)nc(Nc2ccc(F)cc2)n1 | -84.4% (active) | -97.5% (active) | 13.9% | -5.63% (active) | -99.8% (active) | -65.9% (active) | -64.9% (active) | -56.8% (active) | -100% (active) | -85.5% (active) |
